{
  "source": "paper PMC5540273",
  "about": "(PLoS ONE, 2017);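 further: KINOMEscan kinase panel screen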",
  "data": [
    {"test_system": "T1, TRKA", "T1 construct": "gene NTRK1", "conditions": "concentration: 1 μM, replicates: in singlicate; n = 1", "units": {"%Inh": "%"}, "values": [
      {"smiles": "Cn1cc(-c2ccc3c(c2)CCN3C(=O)Cc2cccc(Cl)c2)c2c(N)ncnc21", "note": "[GSK2606590]", "%Inh": 73},
      {"smiles": "COc1ccc(-c2coc3ccc(-c4nnc(SCc5ccc(OC)c(C(F)(F)F)c5)o4)cc23)cc1", "%Inh": 5},
      {"smiles": "CCS(=O)(=O)c1ccc(OC)c(Nc2nccc(-c3c(-c4cccc(NC(=O)c5c(F)cccc5F)c4)nn4ncccc34)n2)c1", "note": "[GSK326180]", "%Inh": 0},
      {"smiles": "O=C(Nc1cccc(-c2nn3ccccc3c2-c2ccnc(Nc3cccc(C(F)(F)F)c3)n2)c1)c1c(F)cccc1F", "note": "[GSK292658]", "%Inh": 0},
      {"smiles": "NCCCC(NC(=O)c1cc(Br)c(-c2ccnc3[nH]ccc23)s1)c1ccccc1.O=C(O)C(F)(F)F.O=C(O)C(F)(F)F", "note": "(stereo not shown) [GSK1287544]", "%Inh": 53},
      {"smiles": "CC(=O)Nc1nc2cnc(Nc3cc(NC(=O)c4cccc(C5(C#N)CC5)c4Cl)ccc3C)nc2s1", "%Inh": 0},
      {"smiles": "COc1ccc(CNC(=O)NC2CCN(c3ccnc(Nc4ccc(F)cc4)n3)CC2)cc1", "note": "[GSK1379788]", "%Inh": 0},
      {"smiles": "Clc1ccc(-c2nn3ncccc3c2-c2ccnc(Nc3ccc4c(c3)OCCO4)n2)cc1", "note": "[GW829116]", "%Inh": 0},
      {"smiles": "CC(C)(C)c1ccc2nccc(Nc3cccc(O)c3)c2c1", "note": "[GW856795]", "%Inh": 72},
      {"smiles": "COc1cc(Nc2nccc(N3CCC(NC(=O)Nc4cccc(C(C)=O)c4)C3)n2)cc(OC)c1OC", "note": "(stereo not shown) [GSK1379753]", "%Inh": 62},
      {"smiles": "COc1cc(Nc2nccc(-c3c(-c4cccc(NC(=O)c5c(F)cccc5F)c4)nn4ccccc34)n2)cc(OC)c1OC", "note": "[GSK323521]", "%Inh": 78},
      {"smiles": "COc1cccc(NC(=O)NC2CCN(c3ccnc(Nc4cc(OC)c(OC)c(OC)c4)n3)C2)c1", "note": "(stereo not shown) [GSK1379763]", "%Inh": 54},
      {"smiles": "O=C(O)C(F)(F)F.O=C(O)C(F)(F)F.O=c1[nH]ccc2nc(N[C@@H]3CCCNC3)nc(Nc3ccc(S(=O)(=O)N4CCOCC4)cc3)c12", "note": "[GSK2177277]", "%Inh": 100},
      {"smiles": "CCCCc1nn2ncccc2c1-c1ccnc(Nc2ccc(N3CCN(C)CC3)cc2)n1", "note": "[GW684941]", "%Inh": 88},
      {"smiles": "CN(c1ccc(NC(=O)Nc2cc(C(F)(F)F)ccc2F)cc1)c1ccnc(Nc2ccc(S(N)(=O)=O)cc2)n1", "note": "[GW809893]", "%Inh": 100},
      {"smiles": "Nc1ncc(-c2cccnc2)c2scc(-c3ccc4c(c3)CCN4C(=O)Cc3ccccc3)c12", "note": "[GSK683281]", "%Inh": 22},
      {"smiles": "Cc1ccc(C(=O)Nc2ccc(Nc3ccnc4cc(-c5nccs5)ccc34)cc2O)cc1.Cl", "note": "[GW494702]", "%Inh": 60},
      {"smiles": "COc1cc(Nc2nccc(N3CCC(NC(=O)c4cc5ccccc5s4)C3)n2)cc(OC)c1OC", "note": "(stereo not shown) [GSK1379760]", "%Inh": 21},
      {"smiles": "O=C(Nc1cccc(-c2nn3ccccc3c2-c2ccnc(Nc3cccc(F)c3)n2)c1)c1c(F)ccc(F)c1Cl", "note": "[GSK357952]", "%Inh": 11},
      {"smiles": "CN(C)Cc1ccc(-c2ccc3c(Nc4ccc(Oc5ccccn5)cc4)ccnc3c2)o1", "note": "[GW567148]", "%Inh": 100},
      {"smiles": "CNC(=O)c1ccccc1Nc1nc(Nc2ccc(N3CCOCC3)cc2)ncc1Cl.Cl", "note": "[GSK1576028]", "%Inh": 100},
      {"smiles": "Cl.Cl.NCC(NC(=O)c1cc(-c2ccccc2)c(-c2ccnc3[nH]ccc23)s1)c1ccccc1", "note": "(stereo not shown) [GSK1321561]", "%Inh": 58},
      {"smiles": "COc1ccc(Nc2nccc(N3CCC(NC(=O)Nc4cccc(OC)c4)C3)n2)cc1", "note": "(stereo not shown) [GSK1379742]", "%Inh": 54},
      {"smiles": "COC(=O)Nc1nc2cc(Oc3ccc(NC(=O)Nc4cc(C(F)(F)F)ccc4F)cn3)ccc2[nH]1.Cl.Cl", "note": "[GW681170]", "%Inh": 100},
      {"smiles": "O=C(Nc1n[nH]c2cc(-c3ccoc3)ccc12)C1CC1", "note": "[SB-738481]", "%Inh": 30},
      {"smiles": "CSc1cccc2c(-c3ccncn3)c(-c3ccc(F)cc3)nn12", "note": "[GW514786]", "%Inh": 16},
      {"smiles": "c1ccc(Oc2ccc(Nc3ccnc4cc(-c5ccc(CNCCN6CCOCC6)o5)ccc34)cc2)nc1", "note": "[GW567145]", "%Inh": 100},
      {"smiles": "Nc1ncnc2c1nc(-c1ccccc1)n2-c1ccccc1", "note": "[SKF-97293]", "%Inh": 37},
      {"smiles": "Cl.c1ccc(-c2ccc3c(Nc4ccc5[nH]ccc5c4)ccnc3c2)nc1", "note": "[GW440138]", "%Inh": 0},
      {"smiles": "Cl.NC(=O)c1cccc(Nc2nccc(Nc3ccc(Oc4c(Cl)cccc4Cl)c(Cl)c3)n2)c1", "note": "[GW659009]", "%Inh": 20},
      {"smiles": "Cc1occc1-c1ncc(OC[C@@H](N)Cc2c[nH]c3ccccc23)cc1-c1ccc2[nH]nc(C)c2c1.O=C(O)C(F)(F)F", "note": "[GSK682037]", "%Inh": 33}
    ]}
  ]
}
